Experimental data: the supplement of paper PMC10646978
± gives the standard deviation.

Tests used:
Details in all cases: modulator concentration 10 µM
[1] = system: RAW-Dual (murine macrophage reporter line); assay: NF-kB reporter (SEAP) activity fold change vs agonist alone; higher = enhanced NF-kB activity
Outline: (§1)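 Overnight stimulation with a PRR agonist followed pre-incubation for 1 hour at 37 °C with compound at 10 μM final. This was done in RAW-Dual murine macrophage reporter cells seeded at 50 000 per well in 384-well plates. NF-κB (SEAP, QUANTI-Blue absorbance at 620 nm) and IRF (Lucia luciferase, QUANTI-Luc luminescence) were read from the supernatant. Each reporter's fold change relative to the mean agonist-only control on the same plate was averaged over replicate plates.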

[2] = system: RAW-Dual (murine macrophage reporter line); assay: IRF reporter (Lucia luciferase) activity fold change vs agonist alone; higher = enhanced IRF activity
Outline: as §1

[3] = system: RAW-Dual (murine macrophage reporter line); assay: viability score (confluency relative to resting cells, overnight) (fraction); higher = more viable, active = viable (0.7 or more)
Outline: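 RAW-Dual macrophages in 384-well plates were incubated overnight with compound, final concentration 10 μM. Confluency images from IncuCyte were processed in IncuCyte software into two masks covering all imaged wells. The viability score is each well's confluency relative to resting cells, and a compound met the cutoff when both masks exceeded 70% of resting cells.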

[4] = agonist: CpG ODN 1826 0.5 ug/mL

Structure (SMILES)	NF-kB reporter [1, 4]	NF-kB reporter ([1]; agonist: LPS 0.1 ug/mL)	NF-kB reporter ([1]; agonist: MPLA […])	IRF reporter ([2]; agonist: 3'3'-cGAMP 10 ug/mL)	IRF reporter ([2]; agonist: LPS 0.1 ug/mL)	IRF reporter ([2]; agonist: MPLA […])	viability score [3]
O=C(Nc1ccc([N+](=O)[O-])cc1Cl)c1ccc([N+](=O)[O-])cc1	0.961 ± 0.083	1.07 ± 0.069	0.937 ± 0.06	0.937 ± 0.032	1.48 ± 0.11	1.23 ± 0.3	1.01 (active)
CN(C)[C@@H]1C(O)=C(C(N)=O)C(=O)[C@@]2(O)C(O)=C3C(=O)c4c(O)ccc(Cl)c4[C@@H](O)[C@H]3C[C@@H]12.Cl	1.29 ± 0.098	0.965 ± 0.055	1.17 ± 0.038	0.728 ± 0.048	0.971 ± 0.068	0.828 ± 0.12	0.984 (active)
CN(C)CCNC(=O)C(=O)NC(c1ccccc1)c1ccccc1	1.03 ± 0.11	1.01 ± 0.089	0.95 ± 0.027	0.998 ± 0.042	1.03 ± 0.091	0.962 ± 0.12	0.996 (active)
CCOc1ccccc1OCCCCOc1cccc(C)c1C	0.984 ± 0.1	1.03 ± 0.11	0.982 ± 0.061	1 ± 0.14	1.08 ± 0.13	1.1 ± 0.27	1 (active)
COc1cccc(S(=O)(=O)NCc2sc(-c3ccccc3)nc2C)c1	1.26 ± 0.12	1.1 ± 0.086	0.901 ± 0.045	0.922 ± 0.059	1.11 ± 0.12	1.16 ± 0.28	0.942 (active)
O=C1c2ccccc2C(=O)C1c1ccccc1	1.36 ± 0.21	1.01 ± 0.085	1.32 ± 0.15	0.856 ± 0.03	1.18 ± 0.1	0.968 ± 0.14	0.996 (active)
CCOC(=O)c1sc(NC(=O)CSc2nc3ccccc3o2)c(C(=O)OCC)c1C	1.01 ± 0.057	1.11 ± 0.09	1.06 ± 0.071	1.04 ± 0.039	1.3 ± 0.096	0.995 ± 0.12	0.981 (active)
COc1ccc2sc(C)[n+](CCCS(=O)(=O)[O-])c2c1	0.951 ± 0.088	1.08 ± 0.074	0.923 ± 0.064	0.923 ± 0.086	1.05 ± 0.12	1.1 ± 0.3	1 (active)
O=C1CN(/N=C/c2ccc([N+](=O)[O-])o2)C(=O)N1	1.13 ± 0.27	1.14 ± 0.087	0.87 ± 0.068	0.821 ± 0.029	1.21 ± 0.16	1.14 ± 0.17	0.994 (active)
CC(C)(C)NC[C@H](O)COc1nsnc1N1CCOCC1.O=C(O)/C=C\C(=O)O	1.19 ± 0.2	1.13 ± 0.43	0.917 ± 0.056	0.906 ± 0.031	1.3 ± 0.34	1.21 ± 0.14	0.992 (active)
NCCCCC(=O)O.O=C1c2ccccc2C(=O)C1[N+](=O)[O-]	0.788 ± 0.16	0.975 ± 0.076	0.843 ± 0.1	0.929 ± 0.025	1.13 ± 0.16	1.31 ± 0.13	1 (active)
CCC(=O)Nc1ccc(S(=O)(=O)N2CCC(Oc3ncnc(CC)c3F)C2)c(C)c1 (centres undefined)	1 ± 0.043	1.06 ± 0.087	1.2 ± 0.083	0.919 ± 0.055	1.24 ± 0.21	1.34 ± 0.4	0.992 (active)
COc1ccc(Br)cc1C(=O)Nc1cc(C(F)(F)F)cc(C(F)(F)F)c1	1.2 ± 0.11	0.99 ± 0.096	1.01 ± 0.044	0.982 ± 0.036	0.991 ± 0.07	1.05 ± 0.14	0.999 (active)
COc1cc(C=C(C#N)c2nc3ccccc3[nH]2)cc(Cl)c1O	1.23 ± 0.07	1.05 ± 0.09	0.992 ± 0.029	1.09 ± 0.039	1.06 ± 0.061	1.07 ± 0.14	0.998 (active)
COc1ccc(C=C2C(=O)N(c3ccc(C(=O)O)cc3)N=C2C)cc1	0.794 ± 0.082	0.977 ± 0.072	1.02 ± 0.092	0.934 ± 0.052	1.22 ± 0.099	1.21 ± 0.17	1.01 (active)
CC(C)CNC(=O)C(=O)Nc1ccc(C(C)C)cc1	1.03 ± 0.12	0.931 ± 0.11	1.01 ± 0.038	0.989 ± 0.15	0.959 ± 0.052	0.958 ± 0.093	1 (active)
COc1ccc(C2N3CC4(C)CN2CC(C)(C3)C4=O)cc1 (centres undefined)	1.03 ± 0.17	0.973 ± 0.093	0.947 ± 0.082	1.03 ± 0.027	1.32 ± 0.2	1.27 ± 0.15	1 (active)
O=C(NCC#CCN1CCc2ccccc2C1)c1cccc(Br)c1	0.87 ± 0.043	1.12 ± 0.095	0.94 ± 0.057	1.01 ± 0.057	1.14 ± 0.069	1.26 ± 0.12	1.01 (active)
Cc1c(C(=O)NN)sc(-c2ccccc2)c1C#N	0.868 ± 0.071	1.13 ± 0.074	0.987 ± 0.034	0.562 ± 0.071	1.08 ± 0.12	1.43 ± 0.29	0.998 (active)
COc1cc(C=NNC(=O)c2ccc(OC)c(OC)c2)ccc1O	0.788 ± 0.32	0.838 ± 0.098	0.831 ± 0.066	0.83 ± 0.022	0.938 ± 0.15	1.15 ± 0.15	0.996 (active)
Cc1cnc(NC(=O)C2=C(O)c3ccccc3S(=O)(=O)N2C)s1	1.24 ± 0.18	1.06 ± 0.41	0.953 ± 0.066	0.927 ± 0.036	1.15 ± 0.29	0.987 ± 0.089	1.01 (active)
CC(=O)OC1(C(C)=O)CCC2C3CC(C)C4=CC(=O)CCC4(C)C3CCC21C (centres undefined)	1.65 ± 0.4	1.36 ± 0.11	1.29 ± 0.089	0.937 ± 0.045	1.1 ± 0.13	1.23 ± 0.14	0.984 (active)
COc1cc2c(cc1OC)C(=O)NC1(CCCC1)C2	1.24 ± 0.095	0.958 ± 0.073	0.959 ± 0.092	0.819 ± 0.05	0.872 ± 0.11	0.911 ± 0.17	1.02 (active)
Cn1cnc2c(F)c(Nc3ccc(Br)cc3F)c(C(=O)NOCCO)cc21	0.822 ± 0.071	0.65 ± 0.052	0.666 ± 0.04	0.777 ± 0.045	1.17 ± 0.23	1.35 ± 0.45	0.248 (inactive)
Cc1c(NC(=S)NC(=O)c2ccccc2[N+](=O)[O-])cccc1-c1nc2ccccc2o1	0.898 ± 0.074	1 ± 0.073	1.05 ± 0.11	0.649 ± 0.093	1.04 ± 0.15	1.07 ± 0.31	1 (active)
COc1ccccc1C(=O)Nc1ccc(Nc2ccc(-n3cccn3)nn2)cc1	2.27 ± 0.12	1.36 ± 0.12	1.91 ± 0.092	0.334 ± 0.017	1.45 ± 0.094	1.11 ± 0.1	0.721 (active)
O=S(=O)(Nc1nc2ccccc2nc1Nc1ccc2c(c1)OCCO2)c1cccs1	0.985 ± 0.078	1.02 ± 0.065	1.13 ± 0.1	0.85 ± 0.028	1.29 ± 0.2	1.05 ± 0.098	0.99 (active)
